RORg inh – qHTS for inhibitors of ROR gamma transcriptional activity; Drosophila S2 Gal4-RORgamma UAS-luciferase reporter, 20 h; Potency, µM (top dose mostly 53.6 µM), usual class: inhibitors; Nuclear receptor ROR-gamma (Mus musculus), P51450; AID 2551, 2010; 310,000 compounds, 5.4% hits; note: nearly all actives have a fitted effect of over 60% in size
Target sequence (P51450 whole entry, looked up, the tested form may be a part): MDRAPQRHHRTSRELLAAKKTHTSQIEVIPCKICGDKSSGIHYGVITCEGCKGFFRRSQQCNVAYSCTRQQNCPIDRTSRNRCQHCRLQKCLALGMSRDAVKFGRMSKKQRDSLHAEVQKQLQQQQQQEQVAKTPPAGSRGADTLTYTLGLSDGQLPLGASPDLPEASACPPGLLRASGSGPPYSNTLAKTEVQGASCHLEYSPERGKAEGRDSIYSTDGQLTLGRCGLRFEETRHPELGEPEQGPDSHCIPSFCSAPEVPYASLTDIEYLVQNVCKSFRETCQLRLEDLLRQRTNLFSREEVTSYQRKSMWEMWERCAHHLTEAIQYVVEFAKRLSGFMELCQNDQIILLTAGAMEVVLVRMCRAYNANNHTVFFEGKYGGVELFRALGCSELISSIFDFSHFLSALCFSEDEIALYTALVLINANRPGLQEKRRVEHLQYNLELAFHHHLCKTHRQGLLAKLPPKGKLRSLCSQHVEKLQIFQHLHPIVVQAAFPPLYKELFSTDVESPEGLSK
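Schneider cells (Drosophila), stable Gal4 DBD–ROR gamma + UAS-luc; 1 hr cmpd preincubation; Cu2+ induction 700 uM final; 20 hr ambient; luminescence.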
Giardia kill – Small Molecules that selectively kill Giardia lamblia: qHTS. Giardia lamblia trophozoite viability. activity change, % at 7.66 µM, hits read low. 340,000 compounds, 0.15% hits; in the data active = activity change below about -80%; inconclusive = between about -30% and that limit;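 note: parasites exposed to compound for two days anaerobically before the ATP read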
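Killing of trophozoites was scored by loss of ATP luminescence after a 48 hrs anaerobic exposure to compounds at 37 deg C, using 100 cells per well.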
p53 reactivation – qHTS assay for re-activators of p53 using a Luc reporter | 320,000 compounds, 0.063% hits | H1299 p53-A138V BP100-luciferase reporter, luminescence, 24 h | Potency, µM (titrated, usually from 92.2 µM), usual class: activators; note: nearly all actives have a fitted effect of over 45% in size
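H1299 (p53-null), stable ts p53-A138V + BP100-Luc; 1000 cells/well, Opti-MEM/10% FBS; cpd 4 pt, 1:5; 24 h, 37 deg C, 5% CO2; detection reagent 10 min RT; luminescence.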
Gal4-VP16 FLuc – VP16 counterscreen qHTS for inhibitors of ROR gamma transcriptional activity. Potency, µM (series often up to 53.6 µM), actives largely listed as inhibitors. Drosophila S2 Gal4-VP16 UAS-luciferase, luminescence, 20 h. AID 2546, 2010. 310,000 compounds, 3.5% hits;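 note: Gal4-VP16 expression switched on by copper sulfate through the metallothionein promoter; nearly all actives have a fitted effect of over 50% in size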
ELG1 DNA repair – qHTS screen for small molecules that inhibit ELG1-dependent DNA repair in human embryonic kidney (HEK293T) cells expressing luciferase-tagged ELG1. HEK293T ELG1-luciferase reporter, luminescence, 16 h; DNA damage induced by 5-fluorouridine. Potency, µM (highest dose often 46.1 µM), usual class: inhibitors. 330,000 compounds, 2.3% hits. AID 504467, 2011; note: nearly all actives have a fitted effect of over 55% in size
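Reporter activity after DNA damage by 5-fluorouridine is monitored. Compound-treated cells incubate 16 hr at 37 °C, then ONE-Glo is added for 30 min before luminescence reading.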
BRCA1 expr up – qHTS Assay to Identify Small Molecule Activators of BRCA1 Expression | 380,000 compounds, 1.1% hits | Potency, µM (doses to about 46.1 µM), actives largely listed as activators | MCF7-BRCA1-FFLuc reporter, luminescence, 48 h; response scale: scaled: vehicle 0%, 10 µM genistein 100%; note: nearly all actives have a fitted effect of over 80% in size
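Compounds are tested at multiple concentrations on MCF7 BRCA1-luciferase reporter cells seeded at 2000 per well; after 48 h, a single luminescence end-point is taken and curves fitted to the normalized data.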
A number is an active result; - = inactive; ? = inconclusive; . = not tested or not shown; [ ] = remark or other dose. An excerpt weighted towards active compounds, which were near 7.6% of everything screened. Unless noted, calls come from the whole dose curve; as a rule, active = well fitted curve in the direction sought with a large enough effect; inconclusive = small, poorly fitted or top-dose-only effect, or another doubt; inactive = no such curve, though single readings can be large; an effect the other way counts as inactive or inconclusive.

SMILES | RORg inh | Giardia kill | p53 reactivation | Gal4-VP16 FLuc | ELG1 DNA repair | BRCA1 expr up
Cc1ccc(C(=O)NC(=S)N2CC(C)OC(C)C2)cc1[N+](=O)[O-] (stereo not drawn) | 0.398µM | - | - | 0.708µM | - | -
COc1ccc(-c2nc3ccccc3o2)cc1NC(=O)COc1ccc(C(C)(C)C)cc1 | . | - | . | . | . | -
CN(Cc1nc(-c2cnccn2)no1)CC1CCN(Cc2ccccc2)CC1 | - | - | - | - | - | -
O=C(N/N=C/c1ccc(-c2ccccc2[N+](=O)[O-])o1)c1cncc(Br)c1 | 6.31µM | - | - | 5.01µM | ? | -
CC(NCc1ccc(F)cc1)C(=O)Nc1cc(S(=O)(=O)N2CCCCC2)ccc1Cl (stereo not drawn) | - | - | - | - | - | -
CCCc1cc(-c2[nH]ncc2-c2ccc3c(c2)OCCCO3)c(O)cc1OC | 3.5µM | . | - | ? | ? | .
O=C(Cn1cnc2c(cnn2-c2ccc(F)cc2)c1=O)N1CCN(c2ccccc2F)CC1 | - | - | - | - | 18.4µM | -
O=C(NC(=S)NCCSc1ccccc1)c1cccnc1 | 13µM | - | ? | ? | ? | -
Cc1cc(C)c(OCC(=O)Nc2nc3ccccc3[nH]2)c(C)c1 | 11µM | - | - | - | - | -
CCC(c1nnnn1-c1ccc2c(c1)OCCO2)N1CCN(c2ccc(C)cc2)CC1 (stereo not drawn) | . | . | . | . | . | -
CCOC(=O)C(CCCOc1ccc(C(C)CC)cc1)C(=O)OCC (stereo not drawn) | 2.82µM | - | - | ? | - | -
CCCCCCCc1c(C#N)c(N)[nH]c(=S)c1C#N | 8.91µM | - | - | - | ? | -
Nc1nc(SCC(=O)Nc2cccc(Oc3ccccc3)c2)n[nH]1 | ? | - | - | - | - | -
CC(=O)c1ccc(NC(=O)CN2CCCC2)cc1 | - | - | ? | ? | ? | -
Cc1ccc(/C=N\Nc2nc3ccc(Cl)cc3[nH]2)o1 | 6.31µM | - | ? | 12.6µM | ? | -
COc1cc(SC)ccc1C(=O)Nc1nc2ccccc2[nH]1 | 0.1µM | -98.6 | - | 0.316µM | ? | -
S=C(NCc1ccco1)NCc1ccco1 | . | - | . | . | . | -
CC(=O)NC12CC3CC(C1)CC(C(=O)N(C)CC(=O)Nc1ccc(F)c(F)c1F)(C3)C2 | . | - | - | . | - | -
NC(=O)C1CCN(c2nc(-c3cc4ccccc4o3)cs2)CC1 | . | - | - | . | ? | 11µM
O=C(O)c1ccc(/C=C/C(=O)c2ccc3c(c2)OCCCO3)cc1 | 5.01µM | ? | - | 10µM | ? | -
O=C(NNCc1ccccc1)c1ccccn1 | . | - | . | . | . | 1.1µM
CCCCN(C)C(=O)c1nc2ccccn2c1CN1CCN(c2cnccn2)CC1 | - | - | - | - | - | -
COc1cc(NC(=S)NC(=O)c2cccs2)ccc1NC(=O)C(C)C | 13µM | - | - | ? | - | -
Cc1ccc(CNC(=O)c2cccc3c2C(=O)c2ccc(N4CCOCC4)cc2S3(=O)=O)cc1 | . | - | - | . | 12µM | -
C#CCSc1nc(C)cc(C(=O)OCC)c1C#N | - | - | - | - | - | -
SMILES | RORg inh | Giardia kill | p53 reactivation | Gal4-VP16 FLuc | ELG1 DNA repair | BRCA1 expr up
CCN(Cc1ccccc1)C(=O)COC(=O)c1cc(Cl)nc(Cl)c1 | - | - | - | - | - | -
O=C(COc1ccccc1)NNc1nc2ccccc2s1 | 5µM | - | - | 11µM | ? | -
COCC(=O)N1CCC2(CC1)CN(Cc1nccs1)C2 | - | . | . | - | . | .
c1ccc(CSc2ncnc3c2ncn3C2CCCCO2)cc1 (stereo not drawn) | . | - | . | . | . | ?
O=C(c1ccc2c(=O)n(-c3ccccc3)c(=S)[nH]c2c1)N1CCCCC1 | 8.9µM | - | - | 3.2µM | 3.3µM | -
CC(OC(=O)c1ccccc1)C(=O)NCc1ccco1 (stereo not drawn) | . | - | - | . | - | -
CCn1c(CSc2nc3ccccc3s2)nnc1SCC(=O)c1ccc(Cl)cc1 | - | - | - | - | - | -
Cc1ccc(S(=O)(=O)Nc2ccc(O)c3cccnc23)cc1 | 10µM | - | - | ? | 18µM | -
O=C(CN1CCN(Cc2ccccc2Cl)CC1)N/N=C/C=C\c1ccccc1[N+](=O)[O-] | - | - | - | 0.159µM | ? | -
COc1cccc(C(=O)n2cnnc2N)c1OC | - | - | - | - | - | -
CNC(=S)N/N=C(\C)c1cccc(C(F)(F)F)c1 | 1.1µM | - | - | 3.5µM | - | -
CC(=O)c1c(C)[nH]c(C(=O)OCc2ccccc2)c1C | - | - | ? | - | ? | ?
COc1ccc(C(=S)Nc2ccc(C)cc2)cc1 | 13µM | - | - | - | ? | ?
O=C(N[C@@H](Cc1ccccc1)C(=O)OCc1ccccc1)c1nc[nH]c1C(=O)N1CCNCC1 | . | - | - | . | - | -
COc1ccc(NC(=O)c2cc(-c3cc(C)cc(C)c3O)n[nH]2)cc1Cl | ? | - | - | ? | 20.6µM | -[1.84 µM]
CC1=NN(c2ccccc2)C(=O)/C1=C/C=C/c1ccccc1 | ? | - | - | 18µM | 21µM | -
O=C(/C=C/c1ccc2c(c1)OCO2)Nc1cc(S(=O)(=O)N2CCOCC2)ccc1N1CCOCC1 | - | - | - | - | ? | -
Cc1ccc([N+](=O)[O-])cc1NC(=O)Nc1ccc(S(N)(=O)=O)cc1 | - | - | - | - | - | -
O=C(Cc1cccc2ccccc12)NO | . | . | . | . | . | -
O=C(Nc1ccc(N2CCOCC2)cc1)Nc1ccc2nc(-c3ccco3)c(-c3ccco3)nc2c1 | ? | - | - | ? | 6.5µM | -
O=C(c1ccccc1)c1ccc(N2CCOCC2)cc1 | . | - | . | . | . | ?
COc1ccc(OC)c(C2C=C(C34CC5CC(CC(C5)C3)C4)NC(=S)N2)c1 (stereo not drawn) | 3.2µM | - | - | 3.2µM | ? | -
CCOC(=O)c1ccc(NC(=S)N2CCCC(C)C2)cc1 (stereo not drawn) | 12.6µM | - | - | ? | - | -
Cc1ccc(NC(=S)N/N=C2/CCCCc3ccccc32)cc1 | 3.5µM | - | - | - | - | -
O=C(NN=C1CCCC1)c1n[nH]c2c1CCCC2 | - | - | - | - | ? | ?
Cc1ccc(NC(=S)NNC(=O)c2ccc(N3CCOCC3)c([N+](=O)[O-])c2)cc1Cl | 16µM | - | - | 13µM | - | -
Cc1ccc(-c2nc3ccccc3[nH]2)cn1 | - | - | - | - | ? | 7.9µM
